Sampled rows, rich in hits. Any-hit rate of the full collection: about 4.7%.
TRHR enhancer: qHTS for Small Molecule Agonists and Allosteric Enhancers of Human TRH Receptor: Primary Screen for Enhancers | TRHR cells, fluo-8 calcium fluorescence, EC20 TRH enhancement | enhancement, % at 2 µM | 360,000 compounds, 0.66% hits | AID 493056, 2011; in the data active = enhancement above about 30%
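Enhancer read-out: after compound pinning and an initial kinetic agonist-mode read, an EC20 of TRH (10 nM final) was injected and fluo-8 calcium signal (Ex 480/Em 530) followed at 1 s/cycle for 100 cycles in TRHR-expressing cells.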
D1 antagonist: Antagonist of Human D 1 Dopamine Receptor: qHTS. HEK293 TREx D1 cells, calcium flux, dopamine EC80; active compounds read low. activity change, negative = inhibition, % at 10 µM. 360,000 compounds, 3.2% hits. AID 504652, 2011; in the data active = activity change below about -30%
Target sequence (P21728 whole entry, looked up): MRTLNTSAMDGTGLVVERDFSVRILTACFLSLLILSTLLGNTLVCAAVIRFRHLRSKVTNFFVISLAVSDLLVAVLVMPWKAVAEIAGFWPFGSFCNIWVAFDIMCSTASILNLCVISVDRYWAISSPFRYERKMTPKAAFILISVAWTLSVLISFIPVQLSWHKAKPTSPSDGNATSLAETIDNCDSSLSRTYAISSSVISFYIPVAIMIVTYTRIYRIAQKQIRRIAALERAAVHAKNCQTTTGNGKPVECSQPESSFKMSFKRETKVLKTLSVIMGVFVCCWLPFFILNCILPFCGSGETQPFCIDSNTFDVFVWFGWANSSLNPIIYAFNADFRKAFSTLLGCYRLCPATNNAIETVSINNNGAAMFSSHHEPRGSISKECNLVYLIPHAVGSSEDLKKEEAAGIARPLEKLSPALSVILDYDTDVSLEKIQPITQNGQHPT
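Tetracycline-induced HEK293 Trex D1 cells, force-coupled to calcium, dye-loaded; compounds added and read 180 s, then EC80 dopamine added and calcium flux tracked kinetically another 180 s.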
D1 ag: Allosteric Agonists of the Human D1 Dopamine Receptor: qHTS; activation, % at 2 µM; 360,000 compounds, 1% hits; AID 504660, 2011; HEK293 T-REx D1 cells, calcium flux, agonist mode
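Tetracycline-induced HEK293 TREx D1 cells, force-coupled to calcium signalling, were dye-loaded with a no-wash calcium kit. Compound was pin-added after a 10 s baseline. Fluorescence was read kinetically at 1 cycle/s for 180 s, with calcium rises flagged as agonism.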
TRHR agonist: qHTS for Small Molecule Agonists and Allosteric Enhancers of Human TRH Receptor: Primary Screen for Agonists | Thyrotropin-releasing hormone receptor (Homo sapiens), P34981 | TRHR cells, calcium flux fluo-8, FDSS agonist mode | activation, % at 2 µM | 360,000 compounds, 0.18% hits | AID 493084, 2011
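TRHR-expressing cells, plated overnight in medium with 10% serum, were loaded with fluo-8 calcium dye at room temperature. After a 10 s baseline, library compound was pin-added and calcium release was recorded kinetically (ex 480/em 530) as agonist response.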
D1 PAM: Potentiators of Human D1 Dopamine Receptor: qHTS; D(1A) dopamine receptor (Homo sapiens), P21728; HEK293 TREx D1 cells, calcium flux, dopamine EC20 potentiation; potentiation, % at 10 µM; 360,000 compounds, 0.036% hits; AID 504651, 2011; in the data active = potentiation above about 30%
Each line names hits and unclear results; the compound was inactive in the other large screens. Rule as the data show it, unless noted: active = activation above about 30%; inactive = the rest.

CC1CCCN(c2cc3c(cc2F)c(=O)c(S(=O)(=O)c2cccc(Cl)c2)cn3C)C1 (stereo unspecified)	none
COC(=O)c1ccc(OC)c(Cn2c(=O)n(-c3ccc(C)cc3)c(=O)c3c2cnn3C)c1	none
Cc1ccc(Cl)c(OCCCCN(C)Cc2ccccc2)c1	none
CCN(Cc1ccc(OC)c(F)c1)C(=O)/C=C/c1ccc(S(=O)(=O)N2CCOCC2)cc1	D1 antagonist -41.1
CCCSc1ncc(Cl)c(C(=O)Nc2ccc(S(=O)(=O)N(C)c3ccccc3)cc2)n1	none
N#Cc1nc(Nc2cc(F)cc(F)c2)nc(NC2CCCC2)n1	none
Cc1ccc(N=Nc2ccc(O)c3ncccc23)cc1C	D1 ag 36.2
O=C(NCc1cccnc1)c1ccc(COc2ccc(Cl)cc2)cc1	D1 antagonist -31.9
Nc1ccc(N2CCOCC2)cc1C(F)(F)F	none
NC(=O)OCC(COC(N)=O)c1ccccc1	D1 antagonist -39.0
Cc1ccc2c(c1)[C@@H]1CN(C)CC[C@@H]1N2S(=O)(=O)c1ccc(F)cc1	none
COc1ccc(-c2csc3ncnc(N4CCN(c5ccccc5O)CC4)c23)cc1	D1 ag 43.9
COc1ccc2nc(N(Cc3cccnc3)C(=O)C3CCCCC3)sc2c1	none (no result: D1 antagonist)
CCOc1cc(S(=O)(=O)NCc2cccs2)ccc1Cl	D1 antagonist -37
CCOc1ccc(/C=C(\C#N)C(=O)c2c(C)[nH]c3ccccc23)cc1OC	TRHR enhancer 36
Cc1ccc(N=Cc2sc(O)c3ccccc23)c(C)c1	D1 ag 47.0
CCOc1ccc(CN2CCN(C3CCSCC3)CC2CCO)cc1 (stereo unspecified)	TRHR enhancer 41
Cc1nn(-c2ccccc2)c2nc(C3CC3)cc(C(=O)Nc3ccccc3F)c12	none
CCc1ccc(NC(=O)C/C(C)=N/NC(=O)COc2ccc(C)cc2Br)cc1	none
CCOc1ccc(NC(=O)CC2C(=O)N(c3ccccc3)C(=O)N2Cc2cccc(OC)c2)cc1 (stereo unspecified)	none
CCc1ccc(NC(=O)Cn2c(=O)nc(-c3ccccc3F)c3cc(Cl)ccc32)cc1	none
O=C(O)c1cccc2c3c([nH]c12)CCCC3	D1 antagonist -30
COc1ccc(NC(C)=O)cc1NC(=O)c1cccc(S(=O)(=O)N2CCc3ccccc32)c1	D1 antagonist -31.9
O=C(NC12CC3CC(CC(C3)C1)C2)c1ccc([N+](=O)[O-])o1	D1 antagonist -48.2
Cc1ccc(OCCCC(=O)Nc2ccc(Br)cc2)cc1	D1 antagonist -67
O=C(Nc1cccc(C(=O)N2CCCCCC2)c1)c1ccco1	none
O=C(NNC(=S)NC(=O)c1cccc([N+](=O)[O-])c1)c1ccc(O)cc1	none
O=C(Nc1cc2c(cc1C(=O)c1cccc(Br)c1)OCCO2)c1ccccc1F	none
CC1(C)N=C(SCc2ccc(F)cc2)c2ccccc2N1	none
CC(C)c1ccc(C(O)c2nc3ccccc3n2C)cc1 (stereo unspecified)	D1 antagonist -36
Cc1ccccc1CNC(=O)c1oc2c(c1C)-c1[nH]ncc1CC2	none
CCOC(=O)C1(Cc2ccccc2)CCCN(C2CCCC2)C1 (stereo unspecified)	none
O=C(CN1CCOCC1)NN=C1CCCCCCCCCCC1	none
Cc1sc(NC(=O)c2ccc(Br)s2)c(C(N)=O)c1C	D1 PAM 31
O=C1OC[C@H](Cc2ccc3c(c2)OCO3)/C1=C\c1ccc2c(c1)OCO2	D1 antagonist -33
CCC(=O)N1N=C(c2cccs2)CC1c1ccco1 (stereo unspecified)	none
O=C(CNc1cccc(S(=O)(=O)N2CCCCCC2)c1)Nc1cccc([N+](=O)[O-])c1	D1 antagonist -32.3
S=C(NCC1CCCO1)Nc1cccc(Cl)c1 (stereo unspecified)	none
CCOc1cccc2cc(-c3nc4sc5c(c4c(=O)[nH]3)CCC(C(C)(C)C)C5)c(=O)oc12 (stereo unspecified)	none
O=C1CN(C(=O)CSc2nc3ccccc3c(=O)n2Cc2ccc(F)cc2)c2ccccc2N1	D1 antagonist -58.8
O=C1CCc2cc(S(=O)(=O)NC(C(=O)Nc3ccc(F)cc3)c3ccccc3)ccc2N1 (stereo unspecified)	none
COc1ccc(-c2cc(-c3cccs3)c(C#N)c(SCC(=O)NCc3ccccc3)n2)cc1	none
Cc1nc2c(c(C)nn2-c2ccccc2)c(C)c1CCC(=O)Nc1ccc(CN2CCCC2)cc1	D1 antagonist -39
O=[N+]([O-])c1ccc(Nc2ccc(Cl)cc2)nc1	none
Cc1ccc(C)c(Cn2c(-c3cccs3)nc3ccccc32)c1	none
Clc1ccc(CCNC(c2ccc(Cl)cc2)c2nnc(-c3ccccc3)o2)cc1 (stereo unspecified)	D1 ag 35.4
CN(CC(=O)Nc1ccc(Cl)cc1)C1CCCCC1	none
CCCCC(=O)NNC(=S)NC(=O)c1ccc(C)cc1	D1 ag 60.4
CC1=CC(C)(C)NC(=S)N1c1ccc(C)cc1C	none
CN(c1ccc(C(=O)Nc2cccnc2)cc1)S(=O)(=O)c1ccc(Cl)cc1	D1 antagonist -41
O=C(COCc1ccccc1)N[C@@H](Cc1ccc(O)cc1)C(=O)O	D1 antagonist -35.6
COc1cc(NC(=O)C/C(C)=N/NC(=O)c2ccccn2)c(OC)cc1Cl	none
Cc1cn(CC2COC(C)(C)O2)c(=O)[nH]c1=O (stereo unspecified)	D1 antagonist -30
CC(C)N(c1ccccc1)c1ccc(NC(=S)NCCN(C)C)cc1	D1 ag 34
COC(=O)c1ccccc1NC(=O)c1ccco1	D1 antagonist -34
Cc1ccc2c(c1)nnn2C1CCN(CC(=O)Nc2ccccc2N2CCOCC2)CC1	D1 antagonist -30.2
Cc1cc2c(s1)c1cnn(Cc3ccc(F)cc3Cl)c(=O)c1n2C	none

Assay outcomes: PubChem BioAssay, National Center for Advancing Translational Sciences (NCATS)
